Assay outcomes: PubChem BioAssay, The Scripps Research Institute Molecular Screening Center
Only some compounds are listed: those with a hit (about 4.8% of all), similar ones and a draw of the others.
SMARCA2 act: SMARCA2 (BRM) function activators, primary screen, cell-based, luminescence, high throughput; MG213 cells, MMTV-luciferase reporter, dexamethasone, overnight; activation, % at 9.1 µM; hit rate 1% among 370,000; in the data active = activation above about 7.8%
DAX1 inh-1: DAX1 (NR0B1) inhibitors, primary screen, cell-based, HEK293, Gal4-DAX1, luciferase luminescence | Nuclear receptor subfamily 0 group B member 1 (Homo sapiens), P51843 | HEK293 Gal4-DAX1 luciferase reporter | inhibition, % at 6.75 µM | hit rate 0.99% among 340,000;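 active = inhibition above the mean over all tested compounds plus 3 SD, cut at about 4.2% in these data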;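 note: inhibition shows as a rise in luminescence from relieved DAX1 repression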
Target sequence (P51843 207-470 limits assumed): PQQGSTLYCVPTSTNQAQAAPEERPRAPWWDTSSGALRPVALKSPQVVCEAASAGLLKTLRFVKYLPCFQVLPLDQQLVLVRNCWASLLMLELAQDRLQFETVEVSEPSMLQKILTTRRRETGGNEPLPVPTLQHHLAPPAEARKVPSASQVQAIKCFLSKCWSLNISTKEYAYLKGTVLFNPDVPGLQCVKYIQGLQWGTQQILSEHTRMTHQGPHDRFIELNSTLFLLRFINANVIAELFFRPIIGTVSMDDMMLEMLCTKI
ssDAF12 agonist: S. stercoralis DAF-12 nuclear receptor activators, primary screen, cell-based, luminescence, HEK293, GRIP1 co-expression, lit1-tk-luc. HEK293 ssDAF-12/GRIP1 lit1-tk-luc reporter; % of 3 µM dafachronic acid response. activation, % at 6.8 µM. hit rate 1% among 370,000. Nuclear hormone receptor DAF-12 (Strongyloides stercoralis);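 active = activation above the mean over all tested compounds plus 3 SD, cut at about 0.9% in these data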
DAX1 inh-2: DAX1 (NR0B1) inhibitors on StAR promoter, primary screen, cell-based, luminescence, SF-1 (NR5A1), full-length DAX-1; hit rate 1.1% among 370,000; inhibition, % at 6.8 µM; HEK293T StAR-luciferase reporter, SF-1/DAX-1 repression relief;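 active = inhibition above the mean over all tested compounds plus 3 SD, cut at about 3.6% in these data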;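 note: higher inhibition means more luminescence from relief of DAX-1 repression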
hcDAF12 agonist: H. contortus DAF-12 nuclear receptor activators, primary screen, cell-based, luminescence, HEK293, lit1-tk-luc reporter | HEK293 hcDAF-12 lit1-tk-luc reporter; 0% DMSO, 100% Δ7-dafachronic acid | activation, % at 6.8 µM | hit rate 1.4% among 370,000;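 active = activation above the mean of all tested compounds plus 3 SD, cut at about 5.5% in these data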
hgDAF-12 ag: H. glycines DAF-12 receptor agonists, primary screen, cell-based, luminescence, HEK293, GAL4 fusion, UAS-luciferase; HEK293 GAL4-hgDAF12 UAS-luciferase reporter, agonist luminescence; normalized to butyrate control; activation, % at 6.8 µM; hit rate 1.8% among 370,000; AID 687014, 2013;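 active = activation above a cutoff set at the mean of all screened compounds plus 3 SD, cut at about 10% in these data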
SMARCA2 conf: SMARCA2 (BRM) function activators, confirmation, cell-based, luminescence, triplicate; shares compounds with SMARCA2 act; MG213 cells, MMTV-luciferase with dexamethasone, overnight; MG213 cells expressing E1A, Rb sequestered; DMSO wells 0%, reference activator 100%; activation, % at 9.1 µM; hit rate 30% among 3,500; AID 652260, 2013;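 active = activation above its plate's cutoff, the mean activation of tested wells plus 3 SD, cut at about 7.9% in these data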
GAL4-VP16 Luc: GAL4-VP16 luciferase reporter activation, counter-screen for SMARCA2 (BRM) activator project, cell-based, pG5luc, luminescence, high throughput. shares compounds with SMARCA2 act. HEK293 GAL4-VP16 pG5luc reporter; scaled: DMSO wells 0%, SAHA wells 100%. activation, % at 9.1 µM. hit rate 41% among 3,500. AID 686939, 2013;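 active = activation above the solvent-only control well mean plus 3 SD, averaged across control plates, cut at about 5.2% in these data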
Large screens that a line does not name were inactive (follow-up assays come after a bar, where shown).

Cc1ccc(NC(=O)c2ncc(Cl)c(Cl)c2Cl)cc1C	SMARCA2 act 8.2, hcDAF12 agonist 5.9 | SMARCA2 conf inactive | GAL4-VP16 Luc 9.5
COc1ccc(/C=N/Nc2cc(C)nc3c(C)cccc23)cc1	SMARCA2 act 9.1 | SMARCA2 conf 31.7 | GAL4-VP16 Luc inactive
Cc1ccc(Nc2nnc(-c3ccccc3N)o2)cc1C	SMARCA2 act 12, DAX1 inh-1 6.5, hgDAF-12 ag 11 | SMARCA2 conf inactive | GAL4-VP16 Luc 8.5
Fc1cccc(F)c1-n1c(CN2CCOCC2)csc1=S	SMARCA2 act 8.7 | SMARCA2 conf inactive | GAL4-VP16 Luc inactive
Cc1cc(C(=O)O/N=C(\N)c2ccncc2)ccc1[N+](=O)[O-]	SMARCA2 act 14, DAX1 inh-1 4.4 | SMARCA2 conf inactive | GAL4-VP16 Luc 5.2
COc1cc(/C=C/C(=O)NC(=O)c2ccccc2O)ccc1O	none
CCOc1ccc2nc(NC(=O)CSc3cn[nH]n3)sc2c1	SMARCA2 act 12.0 | SMARCA2 conf 8.2 | GAL4-VP16 Luc 12.9
O=C(Nc1ccc2c(c1)ncn2-c1ccccc1)c1ccco1	SMARCA2 act 10.9 | SMARCA2 conf 15.9 | GAL4-VP16 Luc 7.9
COc1cccc(-c2cnc3c(NC(C)=O)cc(-c4cccc(C(=O)NCCN(C)C)c4)cn23)c1	SMARCA2 act 10.9 (no result: DAX1 inh-1) | SMARCA2 conf 22.1 | GAL4-VP16 Luc inactive
COc1cccc(NC(=O)COc2ccc(Br)c(C)c2)c1	SMARCA2 act 9.9 | SMARCA2 conf inactive | GAL4-VP16 Luc inactive
O=[N+]([O-])c1cccc(-c2ccc(C(=S)N3CCN(c4ccc(F)cc4)CC3)o2)c1	SMARCA2 act 9.1 | SMARCA2 conf inactive | GAL4-VP16 Luc inactive
Cc1ccc(NC(=O)CNC(=O)c2ccc(C)s2)nc1	none
O=[N+]([O-])c1ccc2nc(-c3ccc(Cl)cc3)n(OCc3ccccc3)c2c1	SMARCA2 act 10.8 | SMARCA2 conf inactive | GAL4-VP16 Luc 11.4
Cc1ccc(/C=N/NC(=O)c2ccccn2)o1	SMARCA2 act 11 | SMARCA2 conf inactive | GAL4-VP16 Luc inactive
Cc1cc(NC(=O)CSc2nnnn2-c2cc(Cl)ccc2C)no1	SMARCA2 act 8.1 | SMARCA2 conf inactive | GAL4-VP16 Luc inactive
Cc1cc(C)c2sc(NC(=O)c3ccc(N4C(=O)CCC4=O)cc3)nc2c1	none
COc1ccc(C(=O)OCC(N)=O)cc1[N+](=O)[O-]	SMARCA2 act 11 | SMARCA2 conf inactive | GAL4-VP16 Luc inactive
CCc1cc(C(=O)c2ccc(Br)cc2)c(NC(=O)CN(CC)CC)s1	none
C=CCNC(=O)c1c(Cl)cnn1-c1ccc(C)cc1	SMARCA2 act 11.6, hgDAF-12 ag 11.9 (no result: DAX1 inh-1) | SMARCA2 conf inactive | GAL4-VP16 Luc 5.4
CC(=O)C1=CCC(c2ccc(F)cc2)N(S(=O)(=O)c2ccc(C)cc2)C1 (centres undefined)	none (no result: DAX1 inh-1)
COc1ccccc1OCCNC(=O)c1ccc(C(C)(C)C)cc1	SMARCA2 act 8.2 | SMARCA2 conf inactive | GAL4-VP16 Luc inactive
COc1ccc(NC(=O)c2sccc2C)cn1	SMARCA2 act 14 | SMARCA2 conf inactive | GAL4-VP16 Luc inactive
CC(=O)c1sc(NC(=O)c2cc(=O)c3ccccc3o2)nc1C	none
CCCCN1C(=O)C(CC(=O)NCCN2CCOCC2)CC(C(=O)N2CCCCCC2)=C1C (centres undefined)	none (no result: DAX1 inh-1)
C=COC(=O)c1sc2nc(C)cc(C)c2c1N	SMARCA2 act 9.3 | SMARCA2 conf 11 | GAL4-VP16 Luc inactive
CCOC(=O)c1ccc(-n2c(CN3CCN(CCO)CC3)nc3ccc([N+](=O)[O-])cc3c2=O)cc1	SMARCA2 act 9.5 | SMARCA2 conf 9.8 | GAL4-VP16 Luc inactive
O=C(CNCc1ccccc1Cl)Nc1ccc2c(c1)OCCO2	SMARCA2 act 13, hgDAF-12 ag 12 | SMARCA2 conf 13 | GAL4-VP16 Luc 6.9
COc1ccccc1CNC(=O)CS(=O)(=O)Cc1ccccc1	none
CCN(CC)CCCNc1ccc(-c2nnc(-c3ccc(OCC(C)C)cc3)o2)cn1	none
C(=C\c1nc(-c2ccncc2)no1)/c1ccccc1	SMARCA2 act 8.1 | SMARCA2 conf 8.1 | GAL4-VP16 Luc 5.3
C/C(CC(=O)Nc1ccc(Cl)c(C(F)(F)F)c1)=N\NC(N)=S	none
O=C(COC(=O)C12CC3CC(CC(O)(C3)C1)C2)Nc1ccc(Br)cc1F	SMARCA2 act 9.4 | SMARCA2 conf inactive | GAL4-VP16 Luc 8.2
CCN(c1cc(C)cc(C)c1)S(=O)(=O)c1nnc(NC(=O)c2ccco2)s1	none
C=CCOC(=O)N1CCC2CC1c1c(-c3ccc(C(F)(F)F)cc3)cccc12 (centres undefined)	none (no result: DAX1 inh-1)
COc1ccccc1OCCNC(=O)c1ccc(Br)cc1	SMARCA2 act 8.8 | SMARCA2 conf inactive | GAL4-VP16 Luc inactive
O=C(CN1CCN(C(=O)CNC(=O)c2ccc(N3CCCC3=O)cc2)CC1)Nc1cccc(F)c1	none
COc1ccc(C(c2c(NC(C)=O)sc3c2CCCC3)N2CCN(CCO)CC2)cc1OC (centres undefined)	none
CCN(c1ccccc1)S(=O)(=O)c1cccc(C(=O)NCc2ccccn2)c1	none
Cc1cc(C)c2oc(-c3ccc(C)c(NC(=S)NC(=O)/C=C/c4ccco4)c3)nc2c1	none
Cc1nnc(N/N=C\c2ccc(-c3ccccc3[N+](=O)[O-])o2)n1N	none
CCN1CCN(S(=O)(=O)c2ccc(C(=O)Nc3sc4c(c3C(N)=O)CCN(CC)C4)cc2)CC1	none
O=C(/C=C/c1ccccc1)NC(=O)c1ccccc1O	SMARCA2 act 9.6, hgDAF-12 ag 12 | SMARCA2 conf 11 | GAL4-VP16 Luc 6.4
CCOC(=O)c1csc(Nc2nc3ccc(F)cc3s2)n1	SMARCA2 act 11 | SMARCA2 conf inactive | GAL4-VP16 Luc 20
